Assay [1] relates to Plasmodium falciparum Sir2 (PF13_0152, Sir2A). The assay can be described thus: Plasmodium falciparum Sir2A binding compounds – biochemical, small-molecule microarray, 635 nm fluorescence, primary screen (AID 1098).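 Also: score merges spot fluorescence intensity with its signal-to-noise ratio.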 The settings on record: fluorescence 635 nm, higher = more signal.
Assay [2] is described as follows: probe aDKK1 binding to arrayed compounds – biochemical, biotinylated probe, 635/667 nm fluorescence, primary screen (AID 1099).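 Also: score merges 667nm spot fluorescence with signal to noise across triplicate slides.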 The settings on record: small-molecule microarray, higher = more signal.
Assay [3] is described as follows: probe aCHRDL2 binding to arrayed compounds – biochemical, biotinylated probe, 635/667 nm fluorescence, primary screen (AID 1100). The note with it: small-molecule microarray, higher = more signal.
A short description of assay [4]: change in splice reporter luminescence, either direction, cell-based, HEK293, spliceosome inhibition project, primary screen (AID 1101).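 Also: HEK293 cells carrying a splicing-competent luciferase reporter gene; test concentration not given here.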 The settings on record: HEK293 splicing luciferase reporter, 24 h, higher = more signal, called active from +8 up or from −8 down. Background: In a reporter assay the amount or activity of a reporter protein is the signal.
For assay [5], the target named is Fibroblast growth factor 10 (Homo sapiens) (UniProt O15520). The assay can be described thus: compounds binding fibroblast growth factor 10 – biochemical, small-molecule microarray, 635 nm fluorescence, primary screen (AID 1102). The settings on record: FGF10 binding, fluorescence 635 nm, higher = more signal.
Sequence of Fibroblast growth factor 10 (Homo sapiens) (O15520 whole entry, looked up): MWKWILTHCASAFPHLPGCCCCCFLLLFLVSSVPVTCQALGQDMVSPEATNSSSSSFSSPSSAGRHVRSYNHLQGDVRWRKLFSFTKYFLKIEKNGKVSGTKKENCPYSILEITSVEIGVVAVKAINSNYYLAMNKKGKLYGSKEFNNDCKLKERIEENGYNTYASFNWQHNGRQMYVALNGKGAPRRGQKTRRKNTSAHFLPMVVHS
For assay [6], the system named is glycogen synthase kinase-3 (GSK3A per assay name; protocol says GSK3B). In words: compounds binding glycogen synthase kinase-3 – biochemical, small-molecule microarray, 635 nm fluorescence, GSK3A, primary screen (AID 1103). Also: the record names both GSK3A and GSK3B. The note with it: fluorescence 635 nm, higher = more signal.
Assay [7] addresses Epidermal growth factor receptor (Homo sapiens) (UniProt P00533). In words: compounds binding epidermal growth factor receptor – biochemical, small-molecule microarray, 635 nm fluorescence, primary screen (AID 1104).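 Also: score merges 667 nm emission intensity with spot signal to noise over triplicate slides.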 The note with it: EGFR binding, higher = more signal.
Assay [8] deals with Follistatin-related protein 3 (Homo sapiens) (UniProt O95633). In words: compounds binding follistatin-related protein 3 – biochemical, small-molecule microarray, 635 nm fluorescence, primary screen (AID 1105).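 Also: score merges emission near 667 nm and signal to noise per printed spot across three slides.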 The note with it: FSTL3 binding, higher = more signal.
Sequence of Follistatin-related protein 3 (Homo sapiens) (O95633 whole entry, looked up): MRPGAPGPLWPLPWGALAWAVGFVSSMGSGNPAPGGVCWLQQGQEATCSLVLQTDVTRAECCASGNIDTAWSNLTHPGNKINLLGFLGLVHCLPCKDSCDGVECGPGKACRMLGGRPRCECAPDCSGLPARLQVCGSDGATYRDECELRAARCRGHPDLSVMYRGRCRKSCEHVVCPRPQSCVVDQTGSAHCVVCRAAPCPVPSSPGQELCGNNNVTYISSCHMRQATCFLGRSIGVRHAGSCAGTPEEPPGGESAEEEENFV
Assay [9] addresses Dickkopf-related protein 1 (Homo sapiens) (UniProt O94907). In words: small molecules binding DKK1 protein – biochemical, small-molecule microarray, 635 nm fluorescence scan, primary screen (AID 1106).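 Also: score merges emission near 667 nm with signal to noise over three replicate slides.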 The settings on record: higher = more signal.
For assay [10], the system named is Inhibin beta A chain (activin A). The assay can be described thus: small molecules binding activin A – biochemical, small-molecule microarray, 635 nm fluorescence scan, primary screen (AID 1107).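 Also: mouse activin A protein probed at 4.33 µg/mL on printed slides; score merges bound-protein fluorescence near 667 nm with spot signal-to-noise.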 The note with it: INHBA, higher = more signal.
Assay [11] concerns Human papillomavirus type 1a protein E7 (residues 44-93). The assay can be described thus: small molecules binding HPV E7 44-93 – biochemical, small-molecule microarray, residues 44-93, 635 nm fluorescence, primary screen (AID 1108).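 Also: E7 fragment applied at 1 µg/mL in TBST for 1 h at 4 C; score combines spot fluorescence with its signal to noise ratio.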 The note with it: fluorescence 635 nm, higher = more signal.
Assay [12] in a line: hepatitis C replication reporter changes, two-sided – Huh7 cells, luciferase reporter, HCV replication inhibitor project, primary screen (AID 1109).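 Also: huh7 hepatoma cells harbouring a luciferase neomycin HCV replicon reporter; luciferase luminescence as measure of HCV replicon replication; test concentration not given here.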 The note with it: Huh7 HCV replicon luciferase reporter, 48 h; higher = more signal.
The target of assay [13] is Left-right determination factor 2 (Homo sapiens) (UniProt O00292). In words: small molecules binding LEFTY2 protein – biochemical, small-molecule microarray, 635 nm fluorescence scan, primary screen (AID 1110). The note with it: higher = more signal.
Sequence of Left-right determination factor 2 (Homo sapiens) (O00292 whole entry, looked up): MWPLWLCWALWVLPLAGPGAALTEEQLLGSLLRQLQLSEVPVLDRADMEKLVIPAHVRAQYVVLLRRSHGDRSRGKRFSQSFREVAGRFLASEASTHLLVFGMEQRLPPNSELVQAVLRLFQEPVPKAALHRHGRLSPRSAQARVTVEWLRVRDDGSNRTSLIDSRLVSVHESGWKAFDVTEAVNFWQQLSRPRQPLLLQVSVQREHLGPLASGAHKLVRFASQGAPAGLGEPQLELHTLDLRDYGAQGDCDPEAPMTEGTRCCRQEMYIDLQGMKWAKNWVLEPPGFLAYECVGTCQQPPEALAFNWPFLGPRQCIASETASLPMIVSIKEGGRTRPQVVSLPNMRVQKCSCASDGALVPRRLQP
Assay [14] concerns the target Calmodulin-1 (Homo sapiens) (UniProt P0DP23). In words: small molecules binding calmodulin-1 with EGTA – biochemical, small-molecule microarray, Cy5-labelled CALM1, profiling panel (AID 1111).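 Also: labelled calmodulin applied in Tris saline Tween buffer holding calcium plus EGTA and DTT.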 The note with it: Cy5-CALM1 binding fluorescence, higher = more signal.
Assay [15] has the same target. The assay can be described thus: small molecules binding Ca-loaded calmodulin-1 – biochemical, small-molecule microarray, Cy5-labelled CALM1, plus calcium, artefact control for SMM control-protein annotation, profiling panel (AID 1112).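 Also: score merges spot fluorescence with signal to noise from triplicate slides.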 The settings on record: Cy5-CALM1 binding fluorescence, higher = more signal.
The nature of assay [16]: probe aWnt5a binding to arrayed compounds – biochemical, biotinylated probe, 635/667 nm fluorescence, primary screen (AID 1113).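 Also: score merges 667 nm fluorescence intensity with signal-to-noise per printed feature.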 The note with it: small-molecule microarray, higher = more signal.
Assay [17] in a line: probe aShh binding to arrayed compounds – biochemical, biotinylated probe, 635/667 nm fluorescence, primary screen (AID 1114).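 Also: probe is biotin-labelled aShh protein from a stem cell growth factor screen; measures binding of labelled protein to compounds printed on the slide; score merges feature fluorescence at 667 nm with signal-to-noise.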 The note with it: small-molecule microarray, higher = more signal.
Assay [18] is described as follows: probe aNog binding to arrayed compounds – biochemical, biotinylated probe, 635/667 nm fluorescence, primary screen (AID 1115).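 Also: probe is biotinylated aNog protein used at 0.15 µg/mL for 1 h at 4 C; z-score combines 667 nm fluorescence of each spot with its signal to noise.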 The settings on record: small-molecule microarray, higher = more signal.
Assay [19] addresses Torsin-1A-interacting protein 1 (Homo sapiens) (UniProt Q5JTV8). The assay can be described thus: compound microarray binding of lysate hLAP1 – cell lysate, small-molecule microarray, COS7 lysate, 635/667 nm fluorescence, primary screen (AID 1116). The settings on record: 635 nm fluorescence, higher = more signal.
Assay [20] addresses Alpha-bungarotoxin (Bungarus multicinctus) (UniProt P60615). In words: compounds binding labelled alpha-BTX control protein – biochemical, small-molecule microarray, Alexa647 label, 635/667 nm fluorescence, artefact control for SMM control protein annotation, profiling panel (AID 1117). The note with it: alpha-BTX-A647 binding fluorescence, higher = more signal.

The source made the active and inactive calls.

Sequence of Epidermal growth factor receptor (Homo sapiens) (P00533 whole entry, looked up): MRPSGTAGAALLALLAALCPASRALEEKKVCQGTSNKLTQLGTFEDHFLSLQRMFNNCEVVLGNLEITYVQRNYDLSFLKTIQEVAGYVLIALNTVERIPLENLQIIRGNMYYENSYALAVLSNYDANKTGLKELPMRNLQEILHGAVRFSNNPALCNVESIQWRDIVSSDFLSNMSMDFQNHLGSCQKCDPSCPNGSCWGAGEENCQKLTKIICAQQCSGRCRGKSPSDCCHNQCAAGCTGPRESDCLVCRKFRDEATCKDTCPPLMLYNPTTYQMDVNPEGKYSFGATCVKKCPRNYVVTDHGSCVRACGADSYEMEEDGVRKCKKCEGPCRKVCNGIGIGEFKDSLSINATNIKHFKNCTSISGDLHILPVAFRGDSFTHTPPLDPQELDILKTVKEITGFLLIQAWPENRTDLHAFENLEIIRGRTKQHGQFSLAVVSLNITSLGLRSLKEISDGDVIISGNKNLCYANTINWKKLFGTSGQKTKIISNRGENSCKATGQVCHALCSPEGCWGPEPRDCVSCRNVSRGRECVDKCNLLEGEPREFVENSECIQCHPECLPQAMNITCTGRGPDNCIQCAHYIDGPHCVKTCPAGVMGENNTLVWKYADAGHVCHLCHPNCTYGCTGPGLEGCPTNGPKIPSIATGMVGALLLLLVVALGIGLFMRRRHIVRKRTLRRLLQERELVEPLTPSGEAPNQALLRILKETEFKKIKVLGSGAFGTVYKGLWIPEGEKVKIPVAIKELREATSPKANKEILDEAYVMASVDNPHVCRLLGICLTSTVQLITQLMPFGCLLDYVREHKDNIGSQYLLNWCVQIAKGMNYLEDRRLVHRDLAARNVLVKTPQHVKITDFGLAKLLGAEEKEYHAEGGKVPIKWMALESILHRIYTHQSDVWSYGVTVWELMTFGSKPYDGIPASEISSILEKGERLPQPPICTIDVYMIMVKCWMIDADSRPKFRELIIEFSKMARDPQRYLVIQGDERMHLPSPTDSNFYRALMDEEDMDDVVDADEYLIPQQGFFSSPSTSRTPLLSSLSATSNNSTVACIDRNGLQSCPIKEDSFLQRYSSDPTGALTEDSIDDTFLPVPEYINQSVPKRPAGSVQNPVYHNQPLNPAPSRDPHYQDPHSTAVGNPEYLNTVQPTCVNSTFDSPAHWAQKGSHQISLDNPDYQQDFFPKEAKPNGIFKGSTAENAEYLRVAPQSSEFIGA
Sequence of Alpha-bungarotoxin (Bungarus multicinctus) (P60615 whole entry, looked up): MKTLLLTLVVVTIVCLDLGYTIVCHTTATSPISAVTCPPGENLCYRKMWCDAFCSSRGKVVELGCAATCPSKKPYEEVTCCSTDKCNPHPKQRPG
Sequence of Dickkopf-related protein 1 (Homo sapiens) (O94907 whole entry, looked up): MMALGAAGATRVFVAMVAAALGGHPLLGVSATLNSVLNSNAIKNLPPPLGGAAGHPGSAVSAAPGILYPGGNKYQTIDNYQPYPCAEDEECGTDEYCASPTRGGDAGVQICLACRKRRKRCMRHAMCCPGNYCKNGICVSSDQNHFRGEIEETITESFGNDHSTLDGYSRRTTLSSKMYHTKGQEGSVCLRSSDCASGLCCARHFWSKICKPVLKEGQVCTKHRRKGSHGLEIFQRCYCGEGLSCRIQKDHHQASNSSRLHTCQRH
Sequence of Torsin-1A-interacting protein 1 (Homo sapiens) (Q5JTV8 whole entry, looked up): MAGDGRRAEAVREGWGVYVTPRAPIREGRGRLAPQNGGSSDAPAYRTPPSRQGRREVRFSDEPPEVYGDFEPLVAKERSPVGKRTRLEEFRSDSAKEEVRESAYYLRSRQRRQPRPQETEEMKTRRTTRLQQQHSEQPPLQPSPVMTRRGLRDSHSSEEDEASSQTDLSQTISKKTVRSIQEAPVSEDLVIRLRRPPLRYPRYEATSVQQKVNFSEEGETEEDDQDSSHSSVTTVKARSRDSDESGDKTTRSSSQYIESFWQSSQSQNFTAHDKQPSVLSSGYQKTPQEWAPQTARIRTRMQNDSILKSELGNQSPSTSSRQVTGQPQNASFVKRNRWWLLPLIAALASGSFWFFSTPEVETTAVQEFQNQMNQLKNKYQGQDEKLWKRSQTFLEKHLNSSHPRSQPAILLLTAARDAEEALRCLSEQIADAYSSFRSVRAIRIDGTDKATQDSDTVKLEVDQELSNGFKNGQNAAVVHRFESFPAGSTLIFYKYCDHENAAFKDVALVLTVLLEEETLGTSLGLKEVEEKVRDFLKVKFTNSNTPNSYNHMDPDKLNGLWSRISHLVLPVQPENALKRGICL

For `COCCOC(=O)N1C(=O)[C@@]2(c3cc(C#CCNC(N)=O)ccc31)[C@H](c1ccccc1OCCO)N1[C@H](c3ccccc3)[C@H](c3ccccc3)OC(=O)[C@H]1[C@@H]2C(=O)N1CCCCCCC1`, the composite z-score in assay [1] was determined as 1.42; in assay [2], 0.784; in [3], 0.735; in [5] it was 0.739; in assay [6] it was 1.11; in [7], 0.5. Also, the composite z-score in [8] came to 1.23; in [9] it was 0.557; in assay [10] it was 1.44; in assay [11] it was 0.6; in assay [13], 0.621; in [14], 1.47. In addition, the composite z-score is 0.716 in assay [15]; 0.14 in [16]; 0.31 in [17]; -0.499 in assay [18]; 1.02 in [19]; 1.68 in assay [20]. Also, the z-score in [4] is -0.402 (inactive); in [12], -1.84.

For `COc1cccc(C)c1NC(=O)O[C@H]1[C@H](OC(=O)Nc2ccccc2)[C@@H](OC(=O)Nc2ccccc2)[C@@H](OC)O[C@@H]1CO`, the composite z-score was 1.5 in assay [1]; 0.266 in assay [2]; 0.553 in assay [3]; 1.34 in [5]; 0.927 in assay [6]; 0.191 in [7]. Further, the composite z-score in assay [8] was 1.48; in [9] it was 0.474; in assay [10] it was 0.525; in assay [11], 1.52; in [13] it was 0.508; in assay [14], 1.13. Moreover, the composite z-score was -0.271 in assay [15]; 0.0321 in [16]; 0.157 in assay [17]; 0.0023 in assay [18]; 2.17 in [19]; 1.31 in [20]. The z-score in assay [4] was 0.449 (inactive); in assay [12], -2.72.

For the compound `CN1C(=O)C2C=CC(C(O)COCc3ccccc3)N(Nc3ccc([N+](=O)[O-])cc3[N+](=O)[O-])C2C1=O` (stereo not given), the composite z-score in assay [1] is 0.111; in assay [2] it was 0.753; in assay [3] it was 0.888; in assay [5] it was -0.0198; in [6], -0.443; in assay [7], -1.04. The composite z-score in assay [8] is -0.381; in [9], -0.82; in [10] it was 1.13; in assay [11] it was 0.826; in assay [13], -0.759; in assay [14] it was -0.528. Moreover, the composite z-score in assay [15] is -0.626; in assay [16], 0.173; in assay [17], -0.328; in [18] it was 0.702; in assay [19] it was 0.503; in [20] it was 0.814. For the same compound, the z-score in [4] was 0.806 (inactive); in assay [12] it was -0.295.

For `C=C(C(=O)CC[C@@H](OC(=O)c1cccnc1)c1cccc(OCCO)c1)C(C)C`, the composite z-score in assay [1] was 1.32; in assay [2] it was 0.28; in [3], 0.0064; in assay [5], 0.959; in assay [6] it was -0.521; in assay [7], 0.111. The composite z-score in [8] is 0.343; in assay [9] it was 0.109; in assay [10] it was 0.867; in [11], -0.501; in [13] it was 0.415; in assay [14] it was -0.323. Also, the composite z-score is -1.4 in [15]; -0.0405 in assay [16]; -0.123 in assay [17]; -0.0784 in assay [18]; 0.534 in assay [19]; 0.316 in assay [20]. Moreover, the z-score in assay [4] was 3.07 (inactive); in [12] it was -2.12.

Turning to `C=C(CCCC)/C(=C/C[C@@H](OC(C)=O)c1ccc(OCCO)cc1)c1cc(C(=O)OC)ccc1OC`, the composite z-score was 1.14 in [1]; 0.0822 in assay [2]; 0.411 in assay [3]; 0.151 in assay [5]; 0.244 in assay [6]; -0.597 in assay [7]. Also, the composite z-score was -0.137 in [8]; -0.348 in [9]; 0.763 in assay [10]; 0.722 in assay [11]; -0.103 in [13]; -0.108 in assay [14]. Further, the composite z-score in assay [15] is -0.95; in [16] it was -0.124; in assay [17] it was -0.0769; in assay [18], 0.408; in [19], 1.17; in assay [20], 0.722. Besides, the z-score in assay [4] is 0.374 (inactive); in assay [12] it was -2.31.
